# The whole screen tested about 39,000 compounds, of which about 3,300 (8.5%) were called active. The sample holds actives, similar compounds and a random draw of the others, so the mix is not that of the screen.
# Test system: HepG2
# Experiment: cytotoxicity call (relative viability < 0.9)
# Details: 10 µM
row,SMILES,cytotoxicity call
1,C[C@@H]1CN([C@@H](C)CO)C(=O)c2cc(NC(=O)c3ccccc3)ccc2O[C@@H](C)CCCCO[C@H]1CN(C)C(=O)Nc1cccc2ccccc12,active
2,Nc1ccn[nH]1,inactive
3,C[C@H]1CN([C@@H](C)CO)C(=O)c2cc(C#Cc3ccccc3)cnc2O[C@H]1CN(C)C(=O)CCN1CCCCC1,active
4,CN1CCCN=C1C=Cc1cccc(O)c1.O=C(O)c1cc2ccccc2c(Cc2c(O)c(C(=O)O)cc3ccccc23)c1O,inactive
5,COc1ccc(S(=O)(=O)Nc2ccc3c(c2)C(=O)N([C@H](C)CO)C[C@@H](C)[C@H](CN(C)C(=O)Nc2ccc(C(F)(F)F)cc2)OCCCC[C@@H](C)O3)cc1,inactive
6,C[C@@H]1CN([C@@H](C)CO)C(=O)c2cc(NC(=O)Nc3cccc4ccccc34)ccc2O[C@@H](C)CCCCO[C@@H]1CN(C)Cc1ccc2c(c1)OCO2,inactive
7,C[C@H]1CN([C@@H](C)CO)C(=O)c2cccc(NC(=O)Nc3ccc(C(F)(F)F)cc3)c2O[C@H]1CN(C)S(=O)(=O)c1ccc(Cl)cc1,active
8,C[C@@H]1CN([C@H](C)CO)C(=O)Cc2cc(NC(=O)c3ccncc3)ccc2O[C@H]1CN(C)Cc1ccc(C(=O)O)cc1,inactive
9,C#CCOC(=O)[C@@H]1[C@@H](C(=O)O)[C@@H]2C=C[C@@H]1C2,inactive
10,C[C@H]1CN([C@@H](C)CO)C(=O)c2cc(NC(=O)Nc3cccc4ccccc34)ccc2O[C@@H]1CN(C)Cc1ccc(C(F)(F)F)cc1,inactive
11,CC(C)NC(=O)Nc1cccc2c1O[C@H](CN(C)Cc1ccc3c(c1)OCO3)[C@@H](C)CN([C@@H](C)CO)C2=O,inactive
12,C[C@@H]1CN([C@@H](C)CO)C(=O)c2cccc(NC(=O)Nc3ccc4c(c3)OCO4)c2O[C@H]1CN(C)Cc1ccc(C(F)(F)F)cc1,active
13,CCS(=O)(=O)N1CC[C@]2(CC1)CN([C@@H](CO)c1[nH]c3cc(ccc3c12)OC)C(=O)Cc1ccccn1,inactive
14,COc1ccc(CCC(=O)c2c(O)cc(O[C@@H]3O[C@H](CO)[C@@H](O)[C@H](O)[C@H]3O[C@@H]3O[C@@H](C)[C@H](O)[C@@H](O)[C@H]3O)cc2O)cc1O,inactive
15,C[C@@H]1CCCCO[C@H](CN(C)S(=O)(=O)c2ccc(F)cc2)[C@H](C)CN([C@@H](C)CO)C(=O)c2cc(NS(=O)(=O)c3ccc(Cl)cc3)ccc2O1,active
16,CO[C@@H]1CN(C)C(=O)c2ccc(NS(=O)(=O)CC(F)(F)F)cc2OC[C@@H](C)N(Cc2nccs2)C[C@H]1C,inactive
17,C[C@@H]1CN([C@H](C)CO)C(=O)c2cc(NC(=O)Nc3ccc(F)cc3)ccc2O[C@@H](C)CCCCO[C@H]1CN(C)Cc1ccncc1,inactive
18,COc1cccc(-c2ccc3n(c2=O)C[C@H]2[C@H](CO)[C@@H](C(=O)NCC4CC4)[C@@H]3N2S(C)(=O)=O)c1,inactive
19,C[C@@H]1CN([C@H](C)CO)C(=O)c2cccc(NS(=O)(=O)c3ccccc3)c2O[C@H]1CN(C)Cc1ccc(Oc2ccccc2)cc1,inactive
20,COc1ccc(NC(=O)N(C)C[C@H]2OCCCC[C@H](C)Oc3ccc(NS(=O)(=O)c4ccc(C)cc4)cc3C(=O)N([C@H](C)CO)C[C@@H]2C)cc1,inactive
21,Cc1noc(C)c1NC(=O)Nc1ccc2c(c1)CC(=O)N([C@H](C)CO)C[C@H](C)[C@@H](CN(C)Cc1ccc(C(=O)Nc3ccccc3N)cc1)O2,inactive
22,C[C@H]1CN([C@@H](C)CO)C(=O)c2cc(C#Cc3ccccc3F)cnc2O[C@@H]1CN(C)S(=O)(=O)c1ccccc1F,inactive

row,SMILES,cytotoxicity call
1,COc1ccc(C(=O)NCC#N)cc1,inactive
2,C[C@@H]1CCCCO[C@@H](CN(C)Cc2ccc3c(c2)OCO3)[C@H](C)CN([C@@H](C)CO)C(=O)c2cc(NC(=O)Nc3ccc(F)cc3)ccc2O1,inactive
3,C[C@@H]1CN([C@@H](C)CO)C(=O)c2cc(NC(=O)CCCN(C)C)ccc2O[C@H]1CN(C)C(=O)Nc1ccc2c(c1)OCO2,inactive
4,CC(C)NC(=O)Nc1ccc2c(c1)C(=O)N([C@H](C)CO)C[C@@H](C)[C@H](CN(C)S(=O)(=O)c1cn(C)cn1)OCCCC[C@H](C)O2,inactive
5,C[C@H]1CCCCO[C@H](CN(C)S(=O)(=O)c2ccc(Cl)cc2)[C@@H](C)CN([C@@H](C)CO)C(=O)c2cc(NC(=O)Nc3ccc(C(F)(F)F)cc3)ccc2O1,inactive
6,C[C@@H]1CN([C@H](C)CO)C(=O)c2cc(NC(=O)C3CCCCC3)ccc2O[C@@H](C)CCCCO[C@H]1CN(C)C(=O)Nc1ccccc1,inactive
7,Cc1ccc(NC(=O)c2ccc(CN3CCN(C)CC3)cc2)cc1Nc1nccc(-c2cccnc2)n1,inactive
8,CC(C)CC#Cc1cnc2c(c1)C(=O)N([C@H](C)CO)C[C@H](C)[C@H](CN(C)S(=O)(=O)c1cn(C)cn1)O2,inactive
9,NC(Cn1ccc(=O)c(O)c1)C(=O)O (configuration not stated),active
10,C[n+]1cc2c3c(ccc2c2ccc4cc5c(cc4c21)OCO5)OCO3.[Cl-],active
11,O=C(C[C@@H]1CC=CCCC(=O)OC[C@H](Cc2c[nH]c3ccccc23)NC1=O)N[C@@H](CO)Cc1ccccc1,inactive
12,Cc1ccc(S(=O)(=O)N(C)C[C@H]2Oc3ccc(NS(=O)(=O)c4cccs4)cc3CC(=O)N([C@H](C)CO)C[C@H]2C)cc1,inactive
13,C[C@@H]1CN([C@H](C)CO)C(=O)c2cc(NC(=O)Nc3cccc4ccccc34)ccc2O[C@@H](C)CCCCO[C@H]1CN(C)Cc1ccc(C(F)(F)F)cc1,inactive
14,COc1cccc(S(=O)(=O)Nc2ccc3c(c2)[C@@H]2C[C@@H](CC(=O)NCc4ccccc4F)O[C@H](CO)[C@@H]2O3)c1,inactive
15,CO[C@H](CN(C)S(=O)(=O)c1ccc(Cl)cc1)[C@@H](C)CN([C@@H](C)CO)S(=O)(=O)c1cccc(Cl)c1,inactive
16,C=CC[C@@H](CC(=O)NCCO)C(=O)NC[C@H](OC(=O)[C@H](CC=C)CC(=O)OC(C)(C)C)c1ccccc1,inactive
17,Cn1cncc1[C@@](N)(c1ccc(Cl)cc1)c1ccc2c(c1)c(-c1cccc(Cl)c1)cc(=O)n2C,active
18,C[C@@H]1CN([C@H](C)CO)S(=O)(=O)c2ccc(C#Cc3cccnc3)cc2O[C@@H]1CN(C)C(=O)CN(C)C,inactive
19,CC(C)NC(=O)Nc1ccc2c(c1)C(=O)N([C@H](C)CO)C[C@@H](C)[C@H](CN(C)S(=O)(=O)c1cn(C)cn1)O2,inactive
20,C[C@@H]1CCCCO[C@H](CN(C)C(=O)Nc2cccc3ccccc23)[C@H](C)CN([C@@H](C)CO)C(=O)c2cc(NC(=O)Nc3ccc(C(F)(F)F)cc3)ccc2O1,active
21,c1ccc2c(c1)Cn1nnnc1-2,inactive
22,C[C@@H]1CN([C@H](C)CO)C(=O)c2cccc(NC(=O)Nc3ccc(C(F)(F)F)cc3)c2O[C@H]1CN(C)C(=O)Nc1cccc2ccccc12,active

row,SMILES,cytotoxicity call
1,C[C@@H]1CN([C@@H](C)CO)C(=O)c2cc(NC(=O)Nc3cccc4ccccc34)ccc2O[C@H]1CN(C)Cc1ccc(-c2ccccc2)cc1,inactive
2,CCOC(=O)N1CCN(C(=O)CN(C)S(=O)(=O)c2ccc3c(c2)c(=O)n(C)c(=O)n3C)CC1,inactive
3,C[C@H]1CN([C@@H](C)CO)C(=O)c2cccc(NC(=O)c3ccc(-c4nccs4)cc3)c2O[C@H]1CN(C)C(=O)NC1CCCCC1,inactive
4,C[C@H]1CCCCO[C@H](CN(C)Cc2ccccc2)[C@@H](C)CN([C@@H](C)CO)C(=O)c2cc(NC(=O)Nc3ccc(C(F)(F)F)cc3)ccc2O1,active
5,C[C@@H]1CN([C@H](C)CO)C(=O)Cc2cc(NC(=O)c3ccncc3)ccc2O[C@@H]1CN(C)Cc1ccc(Oc2ccccc2)cc1,inactive
6,COc1ccc(S(=O)(=O)Nc2ccc3c(c2)C(=O)N([C@H](C)CO)C[C@H](C)[C@H](CN(C)C(=O)C2CCCCC2)OCCCC[C@H](C)O3)cc1,active
7,C[C@@H]1CN([C@H](C)CO)C(=O)c2cc(NS(C)(=O)=O)ccc2O[C@@H]1CN(C)C(=O)Nc1ccc(F)cc1,inactive
8,C[C@@H]1CCCCO[C@H](CN(C)C(=O)Nc2ccc(C(F)(F)F)cc2)[C@@H](C)CN([C@H](C)CO)C(=O)c2cc(NS(=O)(=O)c3ccc(F)cc3)ccc2O1,inactive
9,C[C@@H]1CCCCO[C@H](CN(C)Cc2ccncc2)[C@H](C)CN([C@@H](C)CO)C(=O)c2cc(NC(=O)Nc3ccc(C(F)(F)F)cc3)ccc2O1,active
10,C[C@H]1CN([C@@H](C)CO)C(=O)c2cccc(NC(=O)c3ccc(-c4nccs4)cc3)c2O[C@H]1CN(C)C(=O)Nc1ccc(F)cc1,inactive
11,CC(C)NCC(O)c1ccc2ccccc2c1.Cl (configuration not stated),inactive
12,Cc1ccc(S(=O)(=O)Nc2cccc3c2O[C@H](CN(C)C(=O)Nc2ccc(C(F)(F)F)cc2)[C@@H](C)CN([C@@H](C)CO)C3=O)cc1,inactive
13,CC(Cc1ccc(O)c(O)c1)(NN)C(=O)O (configuration not stated),active
14,CCOC(=O)CN1C(=O)c2ccccc2C1=O,inactive
15,COCC#Cc1ccc2c(c1)O[C@H](CN(C)S(=O)(=O)c1ccc(OC)cc1)[C@H](C)CN([C@H](C)CO)S2(=O)=O,inactive
16,C[C@@H]1CCCCO[C@H](CN(C)C(=O)CCC(F)(F)F)[C@H](C)CN([C@@H](C)CO)C(=O)c2cc(NS(=O)(=O)c3ccccc3)ccc2O1,inactive
17,Cc1cc(C(=O)Nc2cccc3c2O[C@@H](CN(C)Cc2ccncc2)[C@@H](C)CN([C@H](C)CO)C3=O)n(C)n1,inactive
18,CCNc1nc(SCC(N)=O)nc(N2CCOCC2)n1,inactive
19,C[C@H]1CN([C@@H](C)CO)S(=O)(=O)c2ccc(C#Cc3ccccc3)cc2O[C@@H]1CN(C)C(=O)c1ccccn1,inactive
20,C[C@@H]1CN([C@@H](C)CO)C(=O)Cc2cc(NC(=O)Nc3ccc(F)cc3)ccc2O[C@@H]1CN(C)C(=O)Nc1ccc(C(F)(F)F)cc1,inactive
